High-throughput results as filed in PubChem.
In the library only some 9.5% were active in any assay of this set; here they are far more common.
Tau ThT inhib = inhibitors of human tau fibril formation, thioflavin T binding; P10636; recombinant tau K18 P301L, heparin-induced fibrillization, ThT fluorescence; Potency, µM (titrated, usually from 57.4 µM), for the others: at the top dose activity, negative = inhibition, actives largely listed as inhibitors; actives 2.1% (n = 270,000); also: nearly all actives have a fitted effect of over 55% in size
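Aggregation was driven by heparin (20 uM final) acting on recombinant tau […] bearing P301L in 100 mM sodium acetate pH 7; fibrils were detected with Thioflavin T.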
ALDH1A1 block = blocks purified human ALDH1A1 activity; P00352; Purified ALDH1A1, NADH fluorescence, propionaldehyde substrate; Potency, µM (doses to about 75.3 µM), for the others: at the top dose activity, negative = inhibition, usual class: inhibitors; actives 7.3% (n = 220,000); active = well fitted inhibition curve with a large enough effect, not every such curve was filed as active; inconclusive = small, poorly fitted or top-dose-only effect, or another doubt; inactive = no such curve, though single readings can be large or run the other way;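 also: plate controls were no enzyme wells and a reference inhibitor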
NPSR antagonist = antagonists of human neuropeptide S receptor cAMP signaling; Q6W5P4; actives 1% (n = 220,000); CHO-NPSR cells, cAMP TR-FRET, antagonist mode; Potency, µM (top dose mostly 38.3 µM), for the others: top-dose activity change, negative = inhibition, hits mostly inhibitors; AID 1461; also: nearly all actives have a fitted effect of over 50% in size
Target sequence (Q6W5P4 whole entry, looked up): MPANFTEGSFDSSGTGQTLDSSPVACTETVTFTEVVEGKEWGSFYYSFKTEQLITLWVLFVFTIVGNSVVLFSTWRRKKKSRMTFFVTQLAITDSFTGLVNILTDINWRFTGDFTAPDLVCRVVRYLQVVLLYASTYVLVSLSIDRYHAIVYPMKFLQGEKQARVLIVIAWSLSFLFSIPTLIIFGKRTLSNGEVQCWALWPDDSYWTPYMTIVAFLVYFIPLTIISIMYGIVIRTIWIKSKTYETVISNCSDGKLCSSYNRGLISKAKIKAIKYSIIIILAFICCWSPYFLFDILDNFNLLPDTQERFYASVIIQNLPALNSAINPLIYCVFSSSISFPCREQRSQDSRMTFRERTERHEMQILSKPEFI
Tau fluor cs = counter-screen for tau fibril formation inhibitors; Potency, µM (titrated, usually from 57.7 µM), for the others: at the highest dose activity change, negative = decrease; actives 0.93% (n = 280,000); tau K18 P301L Alexa594 fluorescence, heparin fibrillization; also: nearly all actives have a fitted effect of over 55% in size
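Human tau K18 P301L (15 uM unlabeled, 0.24 uM Alexa 594-labeled) in 100 mM sodium acetate pH 7 with 20 uM heparin, 6 hr at 37 C. ThT 30 uM added, 1 hr ambient; Alexa 594 FP and total fluorescence read at 555/632 nm.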
HPGD block = inhibitors of human 15-hydroxyprostaglandin dehydrogenase (HPGD) | AID 894 | Potency, µM, for inactives: top-dose activity change, negative = inhibition, usual class: inhibitors | P15428 | actives 4.3% (n = 150,000) | purified HPGD, NADH fluorescence kinetic, PGE2 substrate; active = well fitted inhibition curve with a large enough effect, not every such curve was filed as active; inconclusive = small, poorly fitted or top-dose-only effect, or another doubt; inactive = no such curve, though single readings can be large or run the other way
Target sequence (P15428 whole entry, looked up): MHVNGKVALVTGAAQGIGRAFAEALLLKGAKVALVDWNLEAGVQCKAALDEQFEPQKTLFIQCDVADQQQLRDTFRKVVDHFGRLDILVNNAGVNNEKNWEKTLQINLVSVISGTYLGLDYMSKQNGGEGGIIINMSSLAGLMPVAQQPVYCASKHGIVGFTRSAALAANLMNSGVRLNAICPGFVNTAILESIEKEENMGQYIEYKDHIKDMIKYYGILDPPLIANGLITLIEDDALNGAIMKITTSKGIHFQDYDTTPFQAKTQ
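NADH formation kinetics: reaction with 30 uM PGE2 and 1 mM NAD+ (final), 20 nM enzyme, Tris-HCl pH 8 with Tween 20, after 15 min compound preincubation at room temperature. Fluorescence change, last versus first of five reads.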
Tau fibril FP = blocks human tau fibril formation measured by polarization; P10636; K18 P301L tau heparin fibrillization, Alexa594 FP, 6 h; Potency, µM (top dose mostly 57.7 µM), inactives show at the top dose activity, negative = inhibition, hits mostly inhibitors; actives 0.39% (n = 280,000); AID 1468; also: nearly all actives have a fitted effect of over 55% in size
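K18 P301L tau (15 uM unlabeled/0.24 uM Alexa 594-labeled, final) + compound + heparin 20 uM final; 100 mM NaOAc pH 7; 6 hr 37 C; ThT 30 uM final added, 1 hr RT; FP ex 555/em 632 nm.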
* = called active by the depositor; u = inconclusive; x = no result shown; [ ] = another dose, or the depositor's remark. Unless noted, calls follow the shape of the dose curve; as a rule, active = well fitted curve in the direction sought with a large enough effect; inconclusive = small, poorly fitted or top-dose-only effect, or another doubt; inactive = no such curve, though single readings can be large; an effect the other way counts as inactive or inconclusive. Unless noted, % is scaled to controls: 0 for no effect and ±100 for the full control effect; potency is read from the fitted curve at half-maximal effect.

SMILES	Tau ThT inhib	ALDH1A1 block	NPSR antagonist	Tau fluor cs	HPGD block	Tau fibril FP
Cc1ccc(CNC(=O)C2CCCCC2C(=O)O)cc1 (stereo not given)	1%	1%	-3%[46.1 µM]	7%	-6%	4%
O=[N+]([O-])c1ccc(/C=N/N/C(=N/c2ccccn2)c2ccccn2)cc1	u	u	-7%[46.1 µM]	-12%	28µM*	-6%
O=C1C=CC(=O)N1c1ccc(OC(F)F)cc1	0%	0.71µM*	-57%	2%	7.1µM*	15%
COCCNC(=O)c1c(NC(=O)Cc2coc3cc(C)ccc23)sc2c1CCCC2	-13%	x	x	-24%	x	0%
Cc1ccc(-n2nnnc2SCC(=O)NC2CCCc3ccccc32)c(C)c1 (stereo not given)	-4%	u	-43%	-6%	-23%	0%
CCOc1ccc(C(=O)Nc2nnc(C(C)C)s2)cc1OCC	-2%	25µM*	-8%[46.1 µM]	-3%	28µM*	-3%
O=C(CCN1C(=O)c2ccccc2S1(=O)=O)Nc1ccccc1	1%	-8%	0%	9%	x	7%
O=C(NC1CCCCC1)c1ccc(CSc2nc3cccnc3n2Cc2cccc(F)c2)cc1	-3%	x	x	-21%	x	6%
CC(Cc1ccccc1)NC(=S)CN1CCCC1=S (stereo not given)	-2%	x	0%	-4%	x	1%
Cc1ccccc1C(=O)NC(=S)Nc1ccccc1C(F)(F)F	-5%	13µM*	-15%[46.1 µM]	-10%	-7%	-3%
COc1cccc(CN(Cc2ccco2)C(c2ccc(F)cc2)c2nnnn2C(C)(C)C)c1 (stereo not given)	-14%	u	-24%[46.1 µM]	-17%	-21%	5%
COC(=O)c1ccccc1N/C=C1\CCc2c(c(C)nn2-c2ccccn2)C1=O	14µM*	u	-21%[46.1 µM]	u	u	u
CCCCn1nnnc1SCC(=O)Nc1ccc(F)cc1	0%	u	-6%[46.1 µM]	-1%	-5%	3%
O=C(/C=C/c1cccc(Br)c1)NCC1CCCCC1	-5%	11µM*	-23%[46.1 µM]	-14%	-22%	-7%
COc1cc(Nc2nc3ccccc3c3nnc(C)n23)cc(OC)c1	-7%	x	x	-20%	x	-15%
Cn1c2ccccc2c2nnc(SCc3nnc(-c4ccccc4)o3)nc21	-7%	4%	8%	-1%	x	9%
CCOC(=O)c1c(/N=C/C2C(=O)CCCC2=O)sc2c1CCCC2	12%	16µM*	-28%	9%	x	-3%
Cc1cccc(NC(=S)NNC(=O)Cc2ccccc2)c1	-4%	40µM*	4%[46.1 µM]	-4%	-18%	0%
O=C(Nc1ccc2c(c1)OCO2)c1cccs1	-11%	u	3%[46.1 µM]	-12%	25µM*	0%
CNCCCCc1cnc(C)c2[nH]c3ccccc3c12	-10%	u	x	-11%	u	0%
COc1ccc(C(=O)c2sc3nc(-c4ccccc4)ccc3c2N)cc1OC	-8%	-6%	-4%[46.1 µM]	u	-16%	2%
C=CCNc1nc(-c2ccc([N+](=O)[O-])cc2)cs1	7.1µM*	4%	-25%	-20%	-10%	19%
CCN(c1cc(C)cc(C)c1)S(=O)(=O)c1nnc(NC(=O)C2CCCCC2)s1	u	x	x	u	x	-11%
COCCN(C(=S)Nc1c(C)cc(C)cc1C)C(C)c1cccnc1 (stereo not given)	-17%	u	10%	1%	7.9µM*	-1%
O=C(Nc1ccc(Nc2ccccc2)cc1)c1ccc(Br)o1	8.9µM*	5%	-23%[46.1 µM]	14µM*[quencher]	28µM*	u
SMILES	Tau ThT inhib	ALDH1A1 block	NPSR antagonist	Tau fluor cs	HPGD block	Tau fibril FP
CN(CC(=O)N1CCc2ccccc21)S(=O)(=O)c1ccc(Br)s1	-14%	-1%	-14%[46.1 µM]	-27%	-9%	2%
Cn1nc(C(C)(C)C)cc1NC(=O)Nc1cc(Cl)cc(Cl)c1	-9%	8%	55%	7.1µM*[quencher]	x	25µM*
Cc1ccc(C2CC(=O)Oc3cc(C)c(Br)c(C)c32)cc1 (stereo not given)	-17%[81.4 µM]	13%	x	-18%[81.3 µM]	-7%	-7%[81.3 µM]
N#Cc1cccnc1Oc1ccccc1	15%	2%	-12%	23%	x	4%
Cc1ccc(N2C(=O)c3cccc4c([N+](=O)[O-])ccc(c34)C2=O)c2cccnc12	-9%	x	-41%	-10%	x	-1%
CCCN1C(=O)/C(=C/c2c(N3CCNC(=O)C3CC(=O)OCC)nc3c(C)cccn3c2=O)SC1=S (stereo not given)	13µM*	x	13µM*	3%	x	-12%
CCCCCCCCCCCCCC(=O)N[C@H](C)[C@@H](O)c1ccccc1	-4%	19%	x	-4%	-8%	14%
NC(Cc1ccc(O)c(O)c1)C(=O)O (stereo not given)	11µM*	u	x	18µM*[quencher]	u	25µM*
COc1cc([N+](=O)[O-])ccc1NC(=O)Cc1ccccc1	1%	-3%	-12%	-5%	x	-4%
CCC1CCCCN1C(=S)NC(=O)c1ccc([N+](=O)[O-])cc1 (stereo not given)	-12%	35µM*	-11%	-13%	-17%	8%
Cc1cc(=O)c2c(O)c(O)ccc2o1	u	-7%	-11%[46.1 µM]	-16%	-19%	-8%
NC(=O)c1ccc[n+](CC(=O)c2ccc(Br)cc2)c1	u	9%	4%	-11%	x	-3%
CC(=C/c1ccco1)/C=N/NC(=O)Cc1cccn1C	u	25µM*	-12%	-13%	-26%	-12%
Cc1ccccc1C(=O)NC(=S)Nc1ccccc1[N+](=O)[O-]	-3%	u	-13%	-10%	x	-1%
Cc1cccc(C)c1OCc1n[nH]c(=S)o1	-11%	8.9µM*	-4%[46.1 µM]	-4%	-3%	-2%
O=C(CSc1nnnn1C1CCCCC1)N1CCN(C(=O)c2ccco2)CC1	3.5µM*	u	32%	-54%	x	9%[2.34 µM]
Cc1ccc(NC(=O)CN2C(=O)c3cccnc3Oc3ccc(Cl)cc32)cc1	-15%	x	x	-22%	x	u
CCOC(=O)CN1C(=O)N[C@H](c2ccc(Br)cc2)C(C(C)=O)=C1C	u	14µM*	4%	-14%	-23%	-16%
S=C(Nc1ccccc1)N1CCN(C(=S)c2ccccc2)CC1	-10%	13µM*	-8%	-12%	x	-11%
Cc1ncoc1C(=O)Nc1ncc([N+](=O)[O-])s1	25µM*	u	-14%	-20%	x	u
CCCC1=NN2C(=N)/C(=C\c3ccc(SCc4ccco4)o3)C(=O)N=C2S1	10µM*	22µM*	-8%[46.1 µM]	-27%	22µM*	-12%
Cc1ccc(S(=O)(=O)N2CCCC(c3nc(-c4ccc(C)o4)no3)C2)cc1 (stereo not given)	-17%	u	-18%[46.1 µM]	-27%	-23%	9%
